These results are taken from PubChem BioAssay AID894 (National Center for Advancing Translational Sciences (NCATS), 2007).

Each structure is given as a SMILES string. Where “and” joins values, the source holds several entries; their conditions need not be identical. Equal entries are not always repeated. Hit rate of the full screen: of about 150,000 compounds, about 6,500 (4.3%) were called active. Inconclusive results (about 12%) are left out. Only a selection was taken, and actives are over-represented in it overall. The source holds several records for some structures; these can differ, active in one and inactive in another. Values without a mark were called inactive. Calls follow the shape of the dose curve; as a rule, active = well fitted inhibition curve with a large enough effect (not every such curve was filed as active); inconclusive = small, poorly fitted or top-dose-only effect, or another doubt; inactive = no such curve, though single readings can be large or run the other way.
% is scaled to controls: 0 for no effect and ±100 for the full control effect; potency is read from the fitted curve at half-maximal effect.

The target of this assay is 15-hydroxyprostaglandin dehydrogenase [NAD(+)] (Homo sapiens) (UniProt P15428). The assay is described as follows: qHTS Assay for Inhibitors of HPGD (15-Hydroxyprostaglandin Dehydrogenase). The settings on record: purified HPGD, NADH fluorescence kinetic, PGE2 substrate; activity change, negative = inhibition: active compounds read low. Summed up: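 20 nM HPGD preincubated 15 min at room temperature with compound in 50 mM Tris-HCl pH 8, 0.01% Tween 20. Started with 1 mM NAD+ and 30 uM prostaglandin E2; NADH fluorescence (360/450 nm) read 5 times over 30-s intervals, last minus first.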
Sequence of 15-hydroxyprostaglandin dehydrogenase [NAD(+)] (Homo sapiens) (P15428 whole entry, looked up): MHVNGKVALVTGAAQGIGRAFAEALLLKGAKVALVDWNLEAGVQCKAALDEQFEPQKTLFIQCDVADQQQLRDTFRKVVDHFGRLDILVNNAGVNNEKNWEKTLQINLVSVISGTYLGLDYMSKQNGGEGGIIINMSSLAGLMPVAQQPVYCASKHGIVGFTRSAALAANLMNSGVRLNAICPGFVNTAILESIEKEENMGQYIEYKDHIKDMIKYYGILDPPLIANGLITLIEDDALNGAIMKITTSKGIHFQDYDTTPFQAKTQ
As for `O=C(COc1ccccc1F)NNC(=O)c1ccc(N2CCCCC2)c([N+](=O)[O-])c1`, the activity change, negative = inhibition is -21.3%. Same read-out and setting: for `COC(=O)c1nc2ccccc2s1` the value was 0.316%. Still for that read-out and setting: as for `CC(=O)c1c(Nc2ccccc2)sc(C(=O)c2ccccc2)c1C`, the figure is -1.98%; as for `COc1ccc(C(=O)CSc2n[nH]c(N)n2)cc1`, -10.7%. The same measure, in the same setting: as for `CC(Sc1nc2cc(Cl)ccc2s1)C(=O)Nc1ccc2c(c1)OCO2` (centres undefined), the figure is -22.7%. On to `Cc1cnc(NC(=O)CSc2nnc(-c3ccccc3)n2Cc2ccccc2)s1`, for which the activity change, negative = inhibition is -9.73%. The same measure, in the same setting: for `Cc1ccc(NN=C2C(=O)OC(C)(C)OC2=O)c(C)c1` the value was -9.59%.

In the case of `Cc1ccc(NC(=O)c2oc(=O)c3ccccc3c2-c2ccccc2)c(C)c1`, the activity change, negative = inhibition was -2.46%. On the same count and under the same terms, as for `Cc1ccccc1NC(=O)CSC1=NCCN1`, the figure is -5.67%. With `O=C(CCn1c(SCC(=O)c2ccccc2)nc2ccccc2c1=O)NCc1ccc(F)cc1`, the activity change, negative = inhibition is -4.59%. `O=C(NCc1ccccc1Cl)C1CCC(CNc2c(N3CCCCC3)c(=O)c2=O)CC1` (centres undefined): the Potency was 12.6 µM (active). As to `O=C(CN1C(=O)/C(=C\c2ccc(C(F)(F)F)cc2)Sc2ccccc21)NCc1ccco1`, the activity change, negative = inhibition was 33.1%.

On to `CC(=O)Nc1ccc(S(=O)(=O)NC(C)C(=O)OCC(=O)NC2CCCC2)cc1` (centres undefined), for which the activity change, negative = inhibition was -4.32%.

For `COc1ccc(N(C(=O)c2ccc(C)cc2)S(=O)(=O)c2cccs2)cc1`, the activity change, negative = inhibition was -10%. The same measure, in the same setting: as for `CCCN(CCC)C(=S)Nc1cc(C(=O)OC)ccc1C(=O)OC`, the figure is -9.23%; as for `Fc1cc(F)c2nc(N3CCOCC3)sc2c1`, -12.5%; as for `Cc1ccccc1CN1CCN(C(=O)c2cccc(F)c2)CC1`, 2.95%. For `COc1ccc(C(=O)c2c(C)oc3cc([N+](=O)[O-])c(O)c([N+](=O)[O-])c23)cc1`, the Potency is 14.1 µM (active). Consider `C/C=C/c1ccc(OCCOc2ccc(C=O)cc2OC)c(OC)c1`, for which the activity change, negative = inhibition was -16.6%. As for `CCn1c(=N)n(CC(=O)c2cccc(OC)c2)c2ccccc21`, the Potency was 35.5 µM (active). In the case of `COc1cccc(-n2c(SCC(=O)NC3CCCCC3)nc3n[nH]c(C)c3c2=N)c1`, the Potency was 15.8 µM (active). With `CC/C=C\C/C=C\C/C=C\C/C=C\C/C=C\C/C=C\CCC(=O)NC(C)C(=O)O` (centres undefined), the activity change, negative = inhibition is -6.96%. The same measure, in the same setting: for `C=CCOc1ccc(/C=N/n2cncn2)cc1OC` the value was -24.2%; for `CCCSc1nc2c(c(=O)n(C)c(=O)n2C)n1Cc1ccc(C)cc1`, -7.96%; for `CCCCn1c(O)c(N=NC(=O)Cn2c(C(F)(F)F)nc3ccccc32)c2ccccc21`, -5.51%. The same measure, in the same setting: for `CC(C)=C(NC(=O)c1ccccc1)C(=O)N/N=C(\C)c1ccccc1O` the value was -7.72%; for `C=C(C(C)=O)C(O)c1ccc([N+](=O)[O-])cc1` (centres undefined), -15.8%; for `O=C(NCCCCCCNC(=O)NCc1ccco1)NCc1ccco1`, -9.22%. Same read-out and setting: for `Cc1ccc(S(=O)(=O)Nc2ccc3ncccc3c2)cc1` the value was -6.64%. Consider `CCCCOC(=O)Cn1c(=N)n(CCN(CC)CC)c2ccccc21`, for which the activity change, negative = inhibition is -7.8%. The same measure, in the same setting: as for `COc1ccc(/C=N/NC(=O)c2ccccc2)cc1OS(=O)(=O)c1ccccc1`, the figure is -15.2%; as for `CCOC(=O)CSc1nc2c(c(=O)n(C)c(=O)n2C)n1Cc1ccccc1F`, -4.76%. On to `COc1ccc2c(c1)c(=O)c(C(=O)c1ccc(Cl)cc1)cn2CC(=O)Nc1ccc(F)cc1`, for which the activity change, negative = inhibition was -6.67%. On the same count and under the same terms, for `CCOc1ccc2nc(SC(CC)C(=O)Nc3cc(C)on3)sc2c1` (centres undefined) the value was 0.253%. Take `S=c1[nH]nc(CSCc2ccc(Cl)cc2Cl)n1-c1ccccc1`: the Potency was 3.16 µM (active). Consider `COCCCNC(=S)NC(=O)c1ccccc1`, for which the activity change, negative = inhibition was -5.04%.

Take `C#CCCCc1nc2ccccc2c(=O)n1N`: the activity change, negative = inhibition was -10.2%. On the same count and under the same terms, as for `Cc1nn(CC(=O)Nc2nc3ccccc3s2)c(C)c1[N+](=O)[O-]`, the figure is -4.84%; as for `O=C(Nc1nc(-c2ccc3c(c2)OCO3)cs1)c1ccncc1`, -1.69%.

`O=C(NCCc1ccccc1)c1ccc(OCCOc2ccccc2)cc1`: the activity change, negative = inhibition was -14.9%. With `CCc1nnc(NS(=O)(=O)c2ccc(NS(=O)(=O)c3ccccc3)cc2)s1`, the activity change, negative = inhibition was 2.28%. As for `COc1ccc(C(CCN(Cc2ccc(OC)c(OC)c2)C(=O)CCl)c2ccccc2)cc1` (centres undefined), the Potency was 10 µM (active). For `Cc1ccc(N/N=C2\COC(C)(C)CC2=O)cc1`, the activity change, negative = inhibition is -19.3%. For `CSCCC(Nc1ccc(S(=O)(=O)N2CCOCC2)cc1[N+](=O)[O-])C(=O)OCC(=O)N(C(C)C)C(C)C` (centres undefined), the activity change, negative = inhibition is -2.59%. On the same count and under the same terms, as for `CCc1ccc(NC(=O)c2ccc(Cn3cc([N+](=O)[O-])cn3)cc2)cc1`, the figure is -0.318%; as for `O=C(CSc1nnc(-c2cccnc2)n1CCc1ccccc1)NCc1ccccc1`, -12.6%.

Turning to `Cc1ccc(S(=O)(=O)c2ccc(Cl)cc2)cc1S(=O)(=O)NC(C(=O)O)C(C)C` (centres undefined), the activity change, negative = inhibition is -5.59%. In the case of `Cc1cc(C)c(C#N)c(SCc2ccccc2C(=O)O)n1`, the activity change, negative = inhibition was -15%.

In the case of `CN(C)c1cc2c(Nc3ccc4c(cnn4Cc4ccccc4)c3)ncnc2cn1`, the Potency is 12.6 µM (active). The same measure, in the same setting: for `Cc1nc([N+](=O)[O-])nn1C12CC3CC(CC(Br)(C3)C1)C2` the value was 14.1 µM (active). In the case of `CC1(C)CC(CCC(=O)Nc2ccccc2Cl)C(=O)O1` (centres undefined), the activity change, negative = inhibition is -12.3%. On to `CCOc1ccc(C(=O)Nc2nccs2)cc1[N+](=O)[O-]`, for which the activity change, negative = inhibition was -16.3%.

Take `CC(Cc1ccccc1)C(=O)N(C)Cc1ccccc1` (centres undefined): the Potency was 5.01 µM (active) and the activity change, negative = inhibition was -12.5%. As for `COc1ccc(N2CCN(Cc3cc(=O)oc4ccc5ccccc5c34)CC2)cc1`, the activity change, negative = inhibition was -9.86%. Regarding `Cc1c(Br)cc(C(=O)N2CCCCCC2)c(C)c1C`, the Potency is 14.1 µM (active). With `Cc1c(NC(=O)c2cccnc2)c(=O)n(-c2ccccc2)n1C`, the activity change, negative = inhibition is 4.69% and -0.99%. For the compound `c1ccc(Nc2n[nH]nc2-c2ccccc2)cc1`, the Potency was 14.1 µM (active). Regarding `Cc1ccc2c(c1)C1CN(C)CCC1N2C(=O)c1ccccc1NS(=O)(=O)c1ccc(F)cc1C` (centres undefined), the activity change, negative = inhibition is -6.43%. Take `Cc1ccc(SCCC(=O)OCC(=O)Nc2ncc(Cl)cc2Cl)cc1`: the activity change, negative = inhibition is -8.54%. On the same count and under the same terms, as for `O=C(c1ccccc1-c1ccccc1)N1CCOCC1`, the figure is -1.91%; as for `O=C(COc1ccc(/C=N/NC(=O)c2ccc(O)cc2)cc1)Nc1ccc([N+](=O)[O-])cc1`, -5.7%. In the case of `CCNC(=S)N(CCc1c(C)[nH]c2ccc(C)cc12)Cc1ccco1`, the activity change, negative = inhibition was -13.1%.

In the case of `O=C(c1cc(-c2ccccc2O)on1)N1CCCC1`, the activity change, negative = inhibition was -29.8%. On the same count and under the same terms, for `N#C/C(C(=O)N1CCOCC1)=C1/SC(Cc2ccc(F)cc2)C(=O)N1c1ccccc1` (centres undefined) the value was -13.3%. On the same count and under the same terms, as for `Cc1ccc(S(=O)(=O)N2CCOCC2)cc1C(=O)NC(=S)N(Cc1ccccc1)C(C)C`, the figure is -17.6%. Consider `COc1cccc2c(O)cc(=O)n(C)c12`, for which the activity change, negative = inhibition was -2.82%. Take `CC(C)CCNC(=O)c1cccnc1Sc1ccccc1`: the activity change, negative = inhibition is -7.91%. Turning to `Cc1cccc(C)c1NC(=O)CSc1nnc(-c2ccccc2)n1Cc1ccc2c(c1)OCO2`, the activity change, negative = inhibition is -8.72%. The same measure, in the same setting: as for `Cc1ccc(N(Cc2cc3ccccc3[nH]c2=O)C(=O)c2cccs2)cc1`, the figure is -11%; as for `COc1ccc(C(=O)CSc2nnc(NC(=O)C3CC(=O)N(c4cccc(OC)c4)C3)s2)cc1` (centres undefined), -4.45%. As for `Cc1ccc(C(=O)C(=S)N2CCOCC2)cc1`, the activity change, negative = inhibition is -3.51%. On the same count and under the same terms, for `Cc1cccc(-c2nc3ccccc3c(=O)n2NC(=O)Cc2ccc(Cl)cc2)c1` the value was -9.37%. For the compound `O=C(NNC(=S)NCc1ccccc1)c1ccc(OC(F)F)cc1`, the activity change, negative = inhibition was -6.63%.

On to `COc1ccc(NC(=O)CSc2nc(NS(=O)(=O)c3ccc(C)cc3)cc(=O)[nH]2)cc1`, for which the activity change, negative = inhibition is -10.9%. Regarding `N#Cc1ccsc1NC(=O)CN1CCN(S(=O)(=O)c2cc(Cl)ccc2Cl)CC1`, the activity change, negative = inhibition was -24.3%. On to `COc1ccc(C(=O)Nc2ncc3c(n2)-c2ccccc2CC3)cc1`, for which the activity change, negative = inhibition is -20.4%. On the same count and under the same terms, for `O=C(NCc1ccco1)O[C@@H]1C(=O)c2cc(Br)ccc2O[C@H]1c1ccc2c(c1)OCO2` the value was -7.84%. With `O=C(Nc1ccon1)c1sc2ccccc2c1Cl`, the Potency was 15.8 µM (active).

Turning to `COc1ccc(S(=O)(=O)Nc2ccc(O)c(Sc3nc4ccccc4s3)c2)cc1`, the Potency was 25.1 µM (active).

On to `S=c1[nH]nc2c3c4c(sc3ncn12)CCCC4`, for which the Potency was 20 µM (active). `Cc1ccc(NC(=S)NC2CCCC2)cc1`: the activity change, negative = inhibition was -9.46%. Consider `Cc1nnc(SCC(=O)N2CCc3ccccc3C2)s1`, for which the activity change, negative = inhibition was -6.45%.

For the compound `CCCCN1C(=O)c2ccc(C(=O)Nc3ccc(S(=O)(=O)N(C)C)cc3)cc2C1=O`, the activity change, negative = inhibition was -11.6%. Regarding `Cc1ccc(SCCC(=O)NC(C(C)C)C(C)C)cc1`, the Potency was 7.94 µM (active).

As for `Cc1cc(=O)[nH]c(SCc2cccc(F)c2)n1`, the activity change, negative = inhibition is -22.9%. Same read-out and setting: as for `OCCNCCOc1ccc(Cl)c(Cl)c1`, the figure is -9%. As for `COc1ccc2nc(Nc3nc(-c4cc5ccccc5oc4=O)cs3)sc2c1`, the activity change, negative = inhibition is -10.8%. With `CCCCNS(=O)(=O)c1ccc2nc(SCC(=O)Nc3cc(C)cc(C)c3)[nH]c2c1`, the activity change, negative = inhibition is -21.1%. Still for that read-out and setting: for `CSC1=N/C(=C\c2ccc3c(c2)OCO3)C(=O)S1` the value was -15.7%; for `COCCNC(=O)c1ccc(N2CCC3(CC2)OCCO3)c([N+](=O)[O-])c1`, -17.4%; for `O=C(Nc1ccon1)c1cccc(Cl)c1`, -28.3%. On the same count and under the same terms, for `COc1ccc(-n2nnnc2-c2nc3ccccc3s2)cc1` the value was -14.9%. On to `Cc1ccc(NN=Nc2nc3c([nH]2)c(=O)n(C)c(=O)n3C)cc1`, for which the Potency was 22.4 µM (active).
